Columns and labels:
Type in all cases: functional
[1] = biological target: Solute carrier family 2, facilitated glucose transporter member 1 (Homo sapiens) (UniProt P11166); assay: ST_JUDE_LEISH: Cytotoxicity at 2uM final concentration against transgenic Leishmania Mexicana promastigotes LmGLUT1 that are glucose transport deficient and complemented with the human glucose transporter GLUT1. Activity is measured by DNA content using SYBR green in vitro
[2] = biological target: Hexose transporter 1 (Plasmodium falciparum) (UniProt O97467); assay: ST_JUDE_LEISH: Cytotoxicity at 2uM final concentration against transgenic Leishmania Mexicana promastigotes LmPfHT that are glucose transport deficient and complemented with the Plasmodium falciparum hexose transporter. Activity is measured by DNA content using SYBR green in vitro
[3] = biological target: Glucose transporter (Leishmania mexicana) (UniProt O61059); assay: ST_JUDE_LEISH: Cytotoxicity at 2uM final concentration against transgenic Leishmania Mexicana promastigotes LmGT2 that are glucose transport deficient and complemented with the L. Mexicana glucose transporter 2. Activity is measured by DNA content using SYBR green in vitro

Chain of Solute carrier family 2, facilitated glucose transporter member 1 (Homo sapiens) (P11166 whole entry): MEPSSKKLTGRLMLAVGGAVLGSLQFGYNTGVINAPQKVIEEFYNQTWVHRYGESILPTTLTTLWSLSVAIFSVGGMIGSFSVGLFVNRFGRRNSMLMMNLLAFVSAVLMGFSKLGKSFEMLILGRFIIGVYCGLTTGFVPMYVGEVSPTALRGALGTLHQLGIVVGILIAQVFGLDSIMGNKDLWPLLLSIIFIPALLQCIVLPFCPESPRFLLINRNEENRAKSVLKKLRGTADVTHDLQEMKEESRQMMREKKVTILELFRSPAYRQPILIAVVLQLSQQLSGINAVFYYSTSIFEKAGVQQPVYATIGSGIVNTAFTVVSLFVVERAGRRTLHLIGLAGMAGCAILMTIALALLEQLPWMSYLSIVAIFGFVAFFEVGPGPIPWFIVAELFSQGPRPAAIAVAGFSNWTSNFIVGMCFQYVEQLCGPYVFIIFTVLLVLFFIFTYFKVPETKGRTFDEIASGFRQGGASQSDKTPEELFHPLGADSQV

CCC(C)CN1CCN(c2ccc(NC(=O)c3cccs3)cc2)CC1C (stereo not drawn)
inhibition [1]: 0.37%
inhibition [2]: 0.02%
inhibition [3]: 1.01%

Cc1ccc2[nH]c(-c3ccc(C=CC(=O)NCc4ccc(Cl)c(Cl)c4)cc3)nc2c1
inhibition [1]: 10.3%
inhibition [2]: 9.48%
inhibition [3]: 4.93%

COc1cc(C(=O)N2CCN(C(C)C)CC2)ccc1CN(C)CCCN1CCN(c2cccc(Cl)c2Cl)CC1
inhibition [1]: 0.76%
inhibition [2]: 0.33%
inhibition [3]: 0.31%

CC(C)C[C@H](NC(=O)OC(C)(C)C)C(=O)Nc1ccc(Cc2ccc(NC(=O)[C@H](CC(C)C)NC(=O)OC(C)(C)C)cc2)cc1
inhibition [1]: 3.16%
inhibition [2]: 3.22%
inhibition [3]: 2.99%

CCOC(=O)CNC(=O)N1CCN(C(=O)NCC(=O)OCC)CC1
inhibition [1]: 0.06%
inhibition [2]: 0.22%
inhibition [3]: 1.45%

CNc1ccc(CNCc2ccc(-c3ccc(-c4nc5cccc(C)c5[nH]4)cc3)cc2)cc1
inhibition [1]: 18.3%
inhibition [2]: 15.5%
inhibition [3]: 7.71%

CN1CCC(NC(=O)c2cc(Oc3ccc4c(c3)CCN4C(=O)Nc3cccc(C(F)(F)F)c3)ccn2)CC1
inhibition [1]: 3.67%
inhibition [2]: 6.55%
inhibition [3]: 1.74%

C=C[C@]1(C)C[C@@H](OC(=O)CNC[C@@H](O)CN2C[C@H](c3ccnc4ccc(OC)nc34)OC2=O)[C@@]2(C)[C@@H]3C(=O)CC[C@@]3(CC[C@@H]2C)[C@@H](C)[C@@H]1O
inhibition [1]: 2.09%
inhibition [2]: 1.68%
inhibition [3]: 1.03%

Nc1nc(N)c2c(ccn2Cc2cc3c(cc2Cl)OCO3)n1
inhibition [1]: 4.12%
inhibition [2]: 2.86%
inhibition [3]: 10.5%

COC(=O)c1c(NC(=O)c2cccc(C(F)(F)F)c2)sc2c1CCN(Cc1ccccc1)C2
inhibition [1]: 1.14%
inhibition [2]: 5%
inhibition [3]: -1.31%

O=C(NCc1ccc(Cl)c(Cl)c1)c1cc(CNC2CCNCC2)ccc1O
inhibition [1]: 0.91%
inhibition [2]: 5.71%
inhibition [3]: 2.11%

From ChEMBL document CHEMBL3433997, “St. Jude Leishmania screening dataset” (2016)
